# Activity calls are given as the source filed them. How the source made its calls: active means hit-call score of the fitted dose curve at least 0.9, where 1 is the maximum; inactive means score below 0.9.
# Test: CCTE_Shafer_MEA_acute_cross_correlation_area: CCTE's Neural Acute Assay for Area of Cross Correlation, Shafer Lab (AID 2284024);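 further: curves fitted for loss of cross-correlation area so actives lower synchrony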
# Method: CCTE_Shafer_MEA_acute assay is conducted using Axion Biosystems 48 well microelectrode array (MEA) plates and Maestro recording system. Each well of the MEA plate contains a grid of 16 microelectrodes embedded in the culture surface. Electrically active cells, such as neurons, can be cultured over the electrodes, and electrical activity in these cells can be recorded extracellularly. The spontaneous firing of neurons is captured from each electrode on a microsecond timescale providing both temporally and spatially precise data. […] The CCTE_Shafer_MEA_acute assay uses primary cultures of rat cortical neurons. As these cultures mature over time, neural networks develop functional activity and form cohesive networks in which electrical activity can be highly coordinated. Baseline 40-minute recordings are made on days post-plating 13 or 15, followed by a secondary 40-minute recording after chemical exposure.CCTE_Shafer_MEA_acute_cross_correlation_area is a component of the CCTE_Shafer_MEA_acute assay. It measures the area under the well-wide pooled inter-electrode cross-correlation of action potential firing (not normalized to auto-correlations) within a window centered around 0 for the phase lag during a recording in a microelectrode array (MEA) using Axion Biosystems Maestro 768 channel amplifier with the AxIS adaptive spike detector. The recordings before and after chemical treatment are used to calculate a percent change in the cross correlation area in each well.Data from the assay component CCTE_Shafer_MEA_acute_cross_correlation_area was analyzed into 1 assay endpoint. This assay endpoint, CCTE_Shafer_MEA_acute_cross_correlation_area, was analyzed in the negative analysis fitting direction relative to DMSO as the negative control and baseline of activity. Using a type of functional reporter, gain or loss-of-signal activity can be used to understand electrical activity.
# Spontaneous activity in the cortical cultures was recorded using an Axion Biosystems Maestro 768 channel amplifier and Axion Integrated Studios (AxIS) v1.8 (or later) software. The amplifier recorded from all channels simultaneously (gain = 1200 x; sampling rate = 12.5 kHz/channel): raw signals were filtered with a Butterworth band-pass filter (300-5000 Hz), which filters out slower local field potentials leaving only fast potentials, i.e., "spikes", arising from extracellular currents associated with action potentials (Pine 2006; Wheeler and Nam 2011). On-line spike detection of filtered signals was conducted with the AxIS adaptive spike detector, using a threshold of 8x the root mean squared (rms) noise on each channel. Any electrodes with rms noise levels greater than 5 uV were grounded (e.g., no data were recorded). Once grounded, an electrode was grounded for the duration of the experiment. All recordings were conducted at 37 C. Wells were deemed usable if on the day of the exposure >/= 10 electrodes were active (defined as >/= 5 spikes/min). On DIV 13 or 15, a minimum of three wells from one cortical culture preparation were treated with each compound (0.03-40 uM). Prior to recording baseline activity, each mwMEA plate was placed in the Maestro at 37 C and allowed to sit for 20 min while firing rates stabilized. Baseline activity (40 min) was recorded before the addition of each compound. An additional 40 min of spontaneous activity was recorded in the presence of each compound. Changes in network parameters relative to baseline were assessed following compound treatment.
row,Structure (SMILES),outcome
1,c1cc(-c2ccncc2)ccn1,inactive
2,Cc1ccc(C(C)C)c(O)c1,inactive
3,FC(F)(F)C(F)(F)C(F)(F)C(F)(F)C(F)(F)C(F)(F)CCI,inactive
4,C=CCOC(=O)c1ccccc1C(=O)OCC=C,inactive
5,COc1ccc(S(=O)(=O)N2C(=O)[C@@](c3ccccc3OC)(N3C[C@H](O)C[C@H]3C(=O)N(C)C)c3cc(Cl)ccc32)c(OC)c1,inactive
6,CC(=O)Oc1ccccc1C(=O)O,inactive
7,Nc1ccc2c(c1)C(=O)c1ccccc1C2=O,inactive
8,CCCCCCCCCCCCCCCCCC(=O)O,inactive
9,CN[C@H]1CC[C@@H](c2ccc(Cl)c(Cl)c2)c2ccc(S(N)(=O)=O)cc21,inactive
10,O=C(O)CCCCC(=O)O,inactive
11,COc1ccc2c(c1)c(CC(=O)O)c(C)n2C(=O)c1ccc(Cl)cc1,inactive
12,CCOC(=O)C(C)(C)Oc1ccc(Cl)cc1,inactive
13,Clc1cc(Cl)c(Cl)cc1Cl,inactive
14,CCCCCCCCCCO,inactive
15,Cc1ccc(C)c(O)c1C,inactive
16,CCCc1cc(=O)[nH]c(=S)[nH]1,inactive
17,C[Si]1(C)O[Si](C)(C)O[Si](C)(C)O[Si](C)(C)O1,inactive
18,CNCc1cc(F)ccc1Oc1ccc(Cl)c(Cl)c1,inactive
19,Nc1ccccc1N,inactive
20,CN1CCCC1=O,inactive
21,Cc1ccc2ncccc2c1,inactive
22,NS(=O)(=O)c1cc2c(cc1Cl)NCNS2(=O)=O,inactive
23,CC(=O)C(C)=CC1C(C)=CCCC1(C)C (stereo unspecified),inactive
24,NCC1(Cc2noc(=O)[nH]2)CCCCC1,inactive
25,Nc1nc(N)c2nc(CNc3ccc(C(=O)N[C@@H](CCC(=O)O)C(=O)O)cc3)cnc2n1,inactive
26,C=CCc1ccc(O)c(OC)c1,inactive
